This is a sample that favours compounds with a hit; in the whole collection about 3.4% have one here.
Vif inh = HIV Vif self-association inhibitors, primary screen, imaging, HEK293T, single point. inhibition, % at 7.49 µM. actives 0.35% (n = 340,000). HEK293T cells, Vif self-association by quenched fluorescence, 24 h; in the data active = inhibition above about 50%, passing the limit was not always enough; inconclusive = no clear call, values can overlap the other calls; inactive = below about 31%
HSF-1 act = HSF-1 activators, primary screen, NIH3T3-HGL cells, MG132 stress, luminescence, single point | activation, % at 9 µM | actives 1.7% (n = 300,000) | NIH3T3-HGL HSF-1 luciferase reporter, 8 h; 100% = twice DMSO control signal;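 active = mean replicate activation of at least 50% with a set share of replicates each reaching 50%; inconclusive = only one of those two conditions met; inactive = mean below 50% and too few replicates reaching it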;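 note: 0% = median of the neutral control wells and 100% = twice that signal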
esBAF inh = Bmi1 luciferase reporter increase in mESCs, primary screen, esBAF inhibitor project, mouse ES cells, Bmi1 luciferase knock-in, single point. AID 602393, 2012. reporter increase, % at 12.5 µM. actives 2% (n = 350,000). 24 h; 100% = twice the neutral-well signal; in the data active = activation above about 40%; inconclusive = no clear call, values can overlap the other calls;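 note: 0% = median of the plate's neutral control wells and 100% = double that signal; a rise in the Bmi1 reporter signal indicates esBAF inhibition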
HSF1 inhib = HSF1 inhibitors in luciferase reporter cells, primary screen, cell-based, NIH3T3, luminescence | NIH3T3-HGL HSE-luciferase, MG132-induced, luminescence 8 h; stronger effect = lower value | actives 0.77% (n = 300,000) | activity change, negative = inhibition, % at 7.5 µM (by protocol);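 active = more than half of replicate wells show activity change below -50%, luminescence cut by over half; inconclusive = some wells, but at most half, below -50%; inactive = no replicate well below -50%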;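 note: luciferase reports HSF-1 transcriptional activity via heat shock element; 0% = median of DMSO wells and -100% = zero luminescence signal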
Numbers without * were called inactive; ? = inconclusive; · = no result given; ! = a repeat was not active.

SMILES | Vif inh | HSF-1 act | esBAF inh | HSF1 inhib
O=[N+]([O-])c1ccc2nc(-c3ccc(Cl)cc3)n(OCc3ccccc3)c2c1 | -13.2 | 41.9 | 68.2* | 13.9
CC1(C)CC(=O)C2=C(C1)Nc1ccccc1N(C(=O)C1CC1)C2c1ccco1 (configuration not stated) | 51.8* | 4.1 | -3.0 | -1.5
COc1ccccc1-c1ccc([C@H]2[C@@H](CO)N3CCCCN(Cc4ccncc4)C[C@H]23)cc1 | · | · | -6.0 | ·
O=[N+]([O-])c1ccccc1/C=N/N1CCN(Cc2ccccc2)CC1 | -2.1 | 10.4 | ? | 14.9
Cc1cccc(OCCn2c(=O)n(C)c3ccccc32)c1 | -11.7 | 46.6 | 78.0* | 29.1
O/N=C(\Cc1cscn1)c1ccc(O)cc1O | 6.7 | 5.6 | 48.8* | -2.6
COc1ccccc1Cc1c(-c2ccccc2)nc2ccc(Br)cn12 | · | · | 52.0* | ·
C[C@@H]1CCCCO[C@H](CN(C)S(=O)(=O)c2ccc(Cl)cc2)[C@@H](C)CN([C@H](C)CO)C(=O)c2cc(NS(C)(=O)=O)ccc2O1 | · | · | -5.0 | ·
Cc1ccc(-c2onc3ccc(C(=O)O)cc23)cc1 | -15.0 | -51.8 | 50.1* | -46.5
CCN(CC)C(=O)COc1ccc(-c2ccccc2)cc1 | 2.0 | 46.6 | 50.1* | 18.0
O=C(Nc1cnn(Cc2ccc(F)cc2)c1)c1cnccn1 | · | 4.9 | 41.6* | 1.7
C[C@H](CO)N1C[C@H](C)[C@@H](CN(C)C(=O)c2ccncc2)OCCCC[C@H](C)Oc2ccc(N(C)C)cc2C1=O | · | · | -0.4 | ·
Cc1ccc(OCCSc2nc(N)cc(N)n2)cc1 | 2.4 | 34.2 | · | 12.1
O=C(CSc1ccccc1)Nc1nccs1 | 0.3 | 19.0 | · | -2.4
COc1ccc(CNC(=O)c2csc(Cc3ccccc3)n2)cc1 | -0.3 | 18.0 | · | 7.3
CC(C)(C)NC(=O)COC(=O)c1ccccc1NC(=O)c1ccco1 | -5.1 | 8.0 | · | 0.2
CO[C@H]1CN(C)C(=O)c2cc(NC(=O)Nc3ccccc3)ccc2OC[C@@H](C)N(C(=O)CC2CC2)C[C@H]1C | · | · | 13.1 | ·
N/C(=N\OC(=O)c1ccc(Cl)c(Cl)c1)c1cccnc1 | · | 37.1 | 51.8* | 19.8
Clc1ccc(OCc2nnc(-c3ccccc3Br)o2)cc1 | 0.9 | 43.8 | -0.2 | 15.3
Cc1ccc(-c2cc(-c3ccccc3Cl)[nH]n2)c(O)c1 | -3.3 | 37.6 | 51.7* | 47.2
O=C(/C=C/c1cccc([N+](=O)[O-])c1)NC(=S)Nc1ccc(CN2CCOCC2)cc1 | -4.7 | 135.9* | · | 83.8
Cc1ccc(SCc2cn3ccccc3n2)cc1 | ? | 49.1 | 38.5 | 34.8
O=C(N/N=C/c1c[nH]c2ccccc12)c1ccccc1 | ? | 20.2 | 30.2 | 7.2
COc1ccccc1NC(=O)C1=C(C)NC2=C(C(=O)CC(c3ccc(OC)c(OC)c3)C2)C1c1coc2ccccc2c1=O (configuration not stated) | 6.7 | 66.8* | 2.1 | 30.2
COc1ccccc1C#Cc1ccc2c(c1)[C@H]1[C@H](CCN1C(=O)c1ccncc1)[C@H](CO)N2 | · | · | 13.2 | ·
SMILES | Vif inh | HSF-1 act | esBAF inh | HSF1 inhib
Fc1ccc(/C=N/Nc2nc3ccccc3[nH]2)cc1F | -4.9 | 95.1* | · | 63.6
C[C@@H]1CN([C@H](C)CO)C(=O)c2cc(C3=CCCC3)cnc2O[C@H]1CN(C)Cc1cccnc1 | · | · | -8.4 | ·
N#Cc1ccccc1OCC(=O)N1N=C(c2cccs2)CC1c1ccco1 (configuration not stated) | 3.7 | · | 70.0* | ·
C[C@@H]1CCCCO[C@@H](CN(C)S(=O)(=O)c2cn(C)cn2)[C@@H](C)CN([C@@H](C)CO)C(=O)c2cc(NC(=O)Nc3ccc4c(c3)OCO4)ccc2O1 | · | · | 58.2* | ·
c1ccc(N=Nc2ccc3cccccc2-3)cc1 | 0.2 | 75.4* | · | 48.2
C/C=C/c1ccc([C@H]2[C@@H](CO)N(C(=O)CC)[C@H]2CNC(=O)CC)cc1 | · | · | 4.4 | ·
CC(=O)NC(c1ccc(C(C)C)cc1)c1ccc2cccnc2c1O (configuration not stated) | 0.2 | -53.9 | -39.3 | -51.6*
Cc1c(C(=O)NCc2cccs2)oc2ccc(S(=O)(=O)N3CCOCC3)cc12 | 16.3 | 19.7 | -0.5 | 0.0
CC(C)(C)C(=O)Nc1ccc(Sc2ccc([N+](=O)[O-])cc2)cc1 | -6.0 | 10.5 | · | 7.0
COc1ccc(S(=O)(=O)N2C[C@H](O)COC[C@H]3O[C@@H](CC(=O)NCc4ccc(Cl)c(Cl)c4)CC[C@@H]32)cc1 | · | · | 5.6 | ·
O=C(CSc1nnc(-c2cccs2)o1)c1cccs1 | -2.5 | 37.8 | 104.0* | 12.8
N#Cc1c(-c2ccccc2)ccnc1Oc1ccccc1 | -1.4 | -36.6 | 48.9* | -18.1
O=C(N/N=C/c1c[nH]c2ccccc12)c1sc2ccccc2c1Cl | -1.1 | -32.5 | 59.7* | -14.7
CC(=O)c1ccc(Nc2nc(-c3cccnc3)cs2)cc1 | 0.5 | 4.4 | 51.5* | 13.5
COc1ccc(S(=O)(=O)N(C)C[C@H]2OCCCC[C@@H](C)Oc3ccc(NC(=O)c4ccccc4)cc3C(=O)N([C@@H](C)CO)C[C@H]2C)cc1 | · | · | 2.1 | ·
CCCNC(=O)C[C@@H]1CC[C@H]2[C@@H](COc3ccc(NS(=O)(=O)c4ccccc4C)cc3C(=O)N2C)O1 | · | · | -4.1 | ·
COc1ccc(NC(=O)N(C)C[C@@H]2Oc3c(NC(=O)Nc4ccc(C(F)(F)F)cc4)cccc3C(=O)N([C@@H](C)CO)C[C@@H]2C)cc1 | · | · | -1.0 | ·
COc1ccc(/C=C2\CCn3c2nc2ccccc2c3=O)cc1OC | -0.8 | 8.9 | 42.8* | 14.2
Cc1nc(-c2ccc(Cl)cc2)sc1C1(C)CC(c2ccccc2)=NO1 (configuration not stated) | · | -32.6 | 58.9* | -28.0
O=C(C=Cc1ccccc1O)c1ccccc1O | 5.4 | · | 62.8* | ·
C[C@H](O)C#Cc1cnc2c(c1)C(=O)N([C@H](C)CO)C[C@@H](C)[C@@H](CN(C)Cc1cccc(F)c1)O2 | · | · | 2.0 | ·
NC(=O)c1c(NC(=O)Cc2ccccc2)sc2c1CCN(Cc1ccccc1)C2 | 2.3 | 61.8* | 7.0 | 34.7
C=CCn1c(SCc2csc(-c3ccc(Cl)cc3)n2)nnc1-c1ccccc1OC | -6.0 | 57.6* | · | 30.4
O=c1oc(Nc2cccc(Cl)c2)nc2ccccc12 | -13.0 | 67.2* | · | 25.4
COc1ccc(NC(=O)N(C)C[C@H]2Oc3ccc(N(C)C)cc3CC(=O)N([C@H](C)CO)C[C@H]2C)cc1 | · | · | 2.9 | ·
SMILES | Vif inh | HSF-1 act | esBAF inh | HSF1 inhib
Cc1ccc(-c2cc(C(=O)N/N=C/C(Br)=C/c3ccccc3)n[nH]2)o1 | -1.5 | 120.7* | · | 91.4
Nc1ccc(N=Nc2ccccc2)c2ccccc12 | · | 11.5 | 2.2 | 8.2
Cc1ccnc(NC(=O)COc2ccc3c(c2)CCC3)c1 | 7.5 | 13.5 | 52.9* | 2.9
COc1cc(NS(=O)(=O)c2ccc(C)cc2)c2ncccc2c1 | 6.0 | -82.8 | -34.0 | -80.8*
CO[C@H]1CN(C)C(=O)c2ccc(NC(C)=O)cc2OC[C@H](C)N(C(=O)c2ccccc2F)C[C@H]1C | · | · | -1.2 | ·
CCCn1cnc2cc(NCc3cccc(OC)c3)ccc21 | 14.3 | 51.0* | 52.0* | 27.8
CCCN(C)C[C@H]1OCCCC[C@H](C)Oc2ccc(NC(=O)c3ccccc3)cc2C(=O)N([C@@H](C)CO)C[C@H]1C | · | · | 2.5 | ·

Screening data deposited in PubChem by Broad Institute.
